# Assay results reported in PubChem BioAssay (NCI).
# Several values for one entry are separate records, joined by “and”; a condition that tells them apart may be missing. Equal values may be shown once. The panel holds about 83,000 compounds, 20% with a hit somewhere; the sample as a whole holds those more often.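 Plates (96-well) were seeded with cells, treated with compound at one concentration, and incubated for 48 hours before percent growth was determined.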 Activity calls are given as the source filed them. Rule for the calls: active = growth percent below 10; inactive = the rest.
# System: DU-145 prostate
# Assay: NCI-60 one-dose screen, 48 h (100 = growth as untreated, 0 = no growth, -100 = all killed)
# Settings: 10 µM unless noted
row,SMILES,growth
1,S=c1nn[nH]n1C1CCCCC1,105% (inactive)
2,CCCC(=O)Oc1ccc(CC)cc1,109% (inactive)
3,CC(CN(C)C)CN1c2ccccc2Sc2ccccc21 (stereo not drawn),97.3% (inactive) and 111% (inactive) and 90% (inactive)
4,O=S(=O)(O)c1ccc2cc(O)ccc2c1,112% (inactive)
5,C(#CCN1CCOCC1)CCCN1CCOCC1,109% (inactive) and 117% (inactive)
6,COc1cc(Cl)ccc1C,5.38% (active)
7,Clc1ccc(/C=C/c2ccc3ccccc3n2)cc1,1.65% (active) and 108% (inactive) and 103% (inactive)
8,CCC(C)(O)CCC(C)(O)CC (stereo not drawn),105% (inactive)
9,CC1(C)CC(=O)NC1=O,109% (inactive)
10,Cc1ccc(NC(=S)N/C=C(\c2ccccc2)S(=O)Cc2ccccc2)c(C)c1 (stereo not drawn),109% (inactive)
11,COC(=O)c1ccccc1Cl,106% (inactive)
12,N#Cc1c(N)nc2c(c(-c3ccc(Cl)cc3)nn2-c2ccccc2)c1C#N,101% [100 µM] (inactive)
13,Cn1c(-c2ccccc2)cc(=O)cc1-c1ccccc1,3.58% (active)
14,CC(C)(C)C1CCC(=NO)CC1 (stereo not drawn),112% (inactive)
15,CC1=CC(=O)c2cccc(NC3=NCCO3)c21,108% (inactive)
16,CCOC(C)=N,118% (inactive)
17,O=C(N=C1C(=O)C2(CCCCC2)C2(N=C(c3ccccc3)OC2=O)C12CCCCC2)c1ccccc1 (stereo not drawn),79% (inactive)
18,Cc1ccc2cccc([N+](=O)[O-])c2n1,116% (inactive) and 109% (inactive)
19,CCOc1ccc(/C=C\C(=O)O)cc1,111% (inactive)

row,SMILES,growth
1,O=C(Nc1ccccc1)OCC(CN1CCCCC1)OC(=O)Nc1ccccc1 (stereo not drawn),107% (inactive)
2,CSc1nc(N)c(N)c(N)n1,106% (inactive)
3,O=C(O)c1cc(=O)[nH]c(=O)[nH]1,116% (inactive) and 104% (inactive)
4,C/C=C/C(=O)OCCCCCCCCCCCC,118% (inactive)
5,CCOC(=O)C1=CC(=O)CC(C)(C)O1,123% (inactive) and 110% (inactive)
6,CCN(CC)CCO/N=C1\CC(c2ccc(OC)c(OC)c2)Oc2ccccc21 (stereo not drawn),105% (inactive)
7,NC1=NC(c2ccccc2)N=C(Nc2ccccc2)N1 (stereo not drawn),105% (inactive) and 100% (inactive)
8,Cc1cnc(N)s1,106% (inactive)
9,CC1=CC(=O)C=CC1=Nc1ccc(N(C)C)cc1,107% (inactive) and 71.8% (inactive)
10,C#CCOC(=O)C(N)CS (stereo not drawn),113% (inactive)
11,O=C(O)c1ccc2c3ccc(C(=O)O)c4c(C(=O)O)ccc(c5ccc(C(=O)O)c1c25)c43,112% (inactive)
12,COc1ccc2nccc(Cl)c2c1,101% (inactive)
13,COC(=O)c1nc(N)nc(C(=O)OC)c1C(=O)c1cccc2ccccc12,121% (inactive)
14,C/C(CC(C)C)=N/NC(N)=S,92.2% (inactive)
15,Cc1c(Cl)c(C)c(Cc2c(C)c(Cl)c(C)c(Cl)c2O)c(O)c1Cl,30.2% (inactive)
16,CCCC(=O)Oc1ccc2ccccc2c1,111% (inactive)
17,CCOC(=N)c1ccc(C(=N)OCC)cc1,103% (inactive)
18,COc1ccc(/C=C/C(=O)O)cc1OC,108% (inactive) and 111% (inactive)
19,CCCC(=O)OCC(COC(=O)CCC)OC(=O)CCC,111% (inactive)
